About 2,000 (36%) of roughly 5,500 compounds were called active. Another 18% or so got no clear call; they are omitted. Rule as the data show it: active = normalized growth mostly below about 0.91 (no sharp cut-off); inconclusive = no clear call, values can overlap the other calls; inactive = mostly above about 0.92. This is one part of the list.
Assay: chemical genetic growth profiling, strain panel (AID 1159580);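 also: tested at 20 µM; growth read once vehicle control cultures reached saturation at 30 °C; 1 = growth at the plate median or of vehicle wells; lower values mean less growth of the strain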
Settings: S. cerevisiae deletion strains, growth OD

Measured: normalized growth

Cc1cccc(Nc2cc(Cl)nc(SCC(=O)O)n2)c1C
inactive: locus YAL021C, strain ccr4, hits give low values 0.932 | locus YAL026C, strain drs2, hits give low values 1.01 | locus YAL030W, strain snc1, hits give low values 1 | locus YBL061C, strain skt5, hits give low values 0.999 | locus YBR009C, strain hhf1, hits give low values 1.06 | locus YBR023C, strain chs3, hits give low values 1 | locus YBR171W, strain sec66, hits give low values 0.988 | locus YBR231C, strain swc5, hits give low values 1.01 | locus YBR279W, strain paf1, hits give low values 1.01 | locus YCL011C, strain gbp2, hits give low values 0.987 | locus YCL016C, strain dcc1, hits give low values 1.01 | locus YCL061C, strain MRC1, hits give low values 0.984 | locus YCL069W, strain vba3, hits give low values 0.99 | locus YCR088W, strain abp1, hits give low values 0.988 | locus YDL005C, strain med2, hits give low values 0.99 | locus YDL040C, strain nat1, hits give low values 0.996 | locus YDR001C, strain nth1, hits give low values 0.984 | locus YDR069C, strain doa4, hits give low values 0.998 | locus YDR137W, strain rgp1, hits give low values 0.934 | locus YDR159W, strain sac3, hits give low values 1.03 | locus YDR195W, strain ref2 0.987 | locus YDR297W, strain sur2, hits give low values 0.991 | locus YDR334W, strain swr1, hits give low values 0.969 | locus YDR335W, strain msn5, hits give low values 0.996 | locus YDR392W, strain spt3, hits give low values 0.965 | locus YEL003W, strain gim4, hits give low values 0.999 | locus YEL037C, strain rad23, hits give low values 0.999 | locus YEL061C, strain CIN8 (second series), hits give low values 0.991 | locus YER015W, strain faa2, hits give low values 1.02 | locus YER016W, strain bim1, hits give low values 1.01 | locus YER111C, strain swi4, hits give low values 1.01 | locus YER155C, strain BEM2 (second series), hits give low values 1.04 | locus YFR010W, strain ubp6, hits give low values 1 | locus YGL167C, strain pmr1, hits give low values 0.997 | locus YGL173C, strain kem1, hits give low values 1 | locus YGL227W, strain vid30, hits give low values 1 | locus YGL240W, strain doc1, hits give low values 1.03 | locus YGL253W, strain hxk2, hits give low values 1.01 | locus YHR013C, strain ard1, hits give low values 0.977 | locus YHR027C, strain rpn1, hits give low values 0.987 | locus YHR142W, strain chs7, hits give low values 0.936 | locus YJL092W, strain hpr5, hits give low values 0.983 | locus YJL095W, strain BCK1 (second series), hits give low values 0.987 | locus YJL115W, strain asf1, hits give low values 0.98 | locus YJL129C, strain trk1, hits give low values 0.986 | locus YJL154C, strain vps35, hits give low values 0.992 | locus YJL164C, strain tpk1, hits give low values 0.978 | locus YJL166W, strain qcr8, hits give low values 1.01 | locus YJL187C, strain SWE1, hits give low values 0.996 | locus YKL160W, strain elf1, hits give low values 0.955 | locus YKR026C, strain gcn3, hits give low values 0.988 | locus YKR091W, strain srl3, hits give low values 0.989 | locus YLL001W, strain dnm1, hits give low values 1 | locus YLL026W, hits give low values 0.992 | locus YLL041C, strain sdh2, hits give low values 0.99 | locus YLR027C, strain aat2, hits give low values 0.993 | locus YLR221C, strain rsa3, hits give low values 0.997 | locus YLR258W, strain gsy2, hits give low values 1.01 | locus YLR262C, strain YPT6 (second series), hits give low values 0.962 | locus YLR320W, strain mms22, hits give low values 0.989 | locus YLR342W, strain FKS1, hits give low values 1 | locus YLR357W, strain rsc2, hits give low values 1.02 | locus YLR370C, strain arc18, hits give low values 0.992 | locus YLR384C, strain iki3, hits give low values 0.998 | locus YML120C, strain ndi1, hits give low values 0.986 | locus YMR058W, strain fet3, hits give low values 0.983 | locus YMR125W, strain sto1, hits give low values 0.988 | locus YMR129W, hits give low values 0.973 | locus YMR205C, strain PFK2, hits give low values 1.05 | locus YMR231W, strain pep5, hits give low values 0.992 | locus YNL071W, strain lat1, hits give low values 0.985 | locus YNL209W, strain ssb2, hits give low values 0.993 | locus YNL248C, strain rpa49, hits give low values 0.933 | locus YNL322C, strain KRE1 (second series), hits give low values 0.996 | locus YNR049C, strain mso1, hits give low values 0.988 | locus YOR001W, strain rrp6, hits give low values 0.974 | locus YOR070C, strain gyp1, hits give low values 1 | locus YOR080W, strain dia2, hits give low values 1.02 | locus YOR083W, strain WHI5, hits give low values 0.942 | locus YOR106W, strain vam3, hits give low values 0.946 | locus YOR265W, strain rbl2, hits give low values 0.992 | locus YOR270C, strain vph1, hits give low values 0.972 | locus YOR290C, strain snf2, hits give low values 0.976 | locus YPL051W, strain arl3, hits give low values 0.974 | locus YPL078C, strain atp4, hits give low values 0.925 | locus YPL106C, strain sse1, hits give low values 1.01 | locus YPL240C, strain hsp82, hits give low values 0.978
